# Results published in PubChem BioAssay.
# Results with a measured potency or affinity are listed apart. Activity calls are given as the source filed them. No rule for the calls is given here.
# Experiment: A549 cell cytotoxicity, dose response, cytotoxicity control, plate reader, cherry-pick, antagonist series (AID 743412)
# Details: series mostly up to 26 µM
row,SMILES,outcome
1,Cn1cccc1C(=O)OCC(=O)Nc1ccc2c(c1)OCCO2,inactive
2,Cc1cnc(NC(=O)c2ccc(OCC3CCCO3)cc2)s1 (stereo not given),inactive
3,Cc1ccccc1C(=O)Nc1nnc(-c2ccco2)s1,inactive
4,CCCCN(CCCNC(=O)c1ccc2c(c1)NC(=O)CN2C)c1ccccc1,inactive
5,Clc1ccccc1/C=C/c1nc(-c2ccccn2)no1,inactive
6,O=C(O)c1ccc(N/N=C/c2ccc(OC(=O)c3cccc(Cl)c3)cc2)cc1,inactive
7,CCCC(=O)N1CCCC(c2cc(C(=O)Nc3ccccc3)no2)C1 (stereo not given),inactive
8,COc1ccc(-c2nc(-c3cccs3)no2)cc1,inactive
9,Cc1cc(C(=O)COC(=O)C2CC2)c(C)n1-c1ccc(F)cc1,inactive
10,CCCCCc1ccc(-c2ccc(C(=O)O)cc2)nc1,inactive
11,COc1cc(NC(=O)c2cccs2)c(C(=O)OCC(=O)c2cc(C)n(-c3ccccc3)c2C)cc1OC,inactive
12,CCN(CC)S(=O)(=O)c1cc(C(=O)OCC(=O)Nc2ccc(-c3nc4ccc(C)cc4s3)cc2)ccc1F,inactive
13,Cc1ccc(NC(=O)c2cnn(-c3ccccc3)c2C)cc1C,inactive
14,O=C(COc1ccc2ccccc2c1)Nc1nccs1,inactive
15,O=C(CN1C(=O)c2ccccc2S1(=O)=O)c1ccc2c(c1)OCCCO2,inactive
16,O=C(O)c1ccc(N/N=C/c2ccc3ncccc3c2)cc1,inactive
17,CCOC(=O)c1cn2nc(N3CCCC3)ccc2n1,inactive
18,O=C(CCCc1ccccc1)Nc1cccc(C(=O)O)c1,inactive
19,O=C(CN1C(=O)c2ccccc2S1(=O)=O)c1ccc(F)c(F)c1,inactive
20,COc1ccc(-c2cc(C(=O)N3CCOCC3)no2)cc1,inactive

row,SMILES,outcome
1,O=C1OCCC1Sc1nnc(-c2ccc(Cl)cc2Cl)o1 (stereo not given),inactive
2,c1ccc(-n2cnnc2SCc2cn3cccnc3n2)cc1,inactive
3,COc1ccc(/C=C/C(=O)Nc2ccccc2C(=O)O)cc1OC,inactive
4,CN(C)c1ccc(-c2nc3cc(N)ccc3o2)cc1,inactive
5,Cc1ccc2nc(-c3ccc(NC(=O)COC(=O)c4ccco4)cc3)sc2c1,inactive
6,COc1cccc(-c2cc(C(=O)N3CCCCCC3)no2)c1,inactive
7,Cc1ccc2nc(-c3ccc(NC(=O)C(C)Sc4nncs4)cc3)sc2c1 (stereo not given),inactive
8,COc1cc(SC)ccc1C(=O)Nc1ncc(C)s1,inactive
9,Cc1c(C)c2ccc(OCC(=O)Nc3nccs3)cc2oc1=O,inactive
10,Cc1ccc(-c2nnc(-c3ccccc3Br)o2)cc1,inactive
11,COc1ccc(S(=O)(=O)N2CCCCN3[C@H](CO)[C@H](c4ccc(-c5cccnc5)cc4)[C@@H]3C2)cc1,inactive
12,O=C(O)c1c2c(nc3ccccc13)/C(=C/c1ccc(O)cc1)CC2,inactive
13,CC(C)(C)c1ccc(C(=O)NCCOc2ccccc2F)cc1,inactive
14,O=C(Nc1cccc(C(=O)O)c1)Nc1ccccc1Cl,inactive
15,C[C@@H]1CN([C@@H](C)CO)C(=O)c2cc(NS(=O)(=O)c3ccc(F)cc3)ccc2O[C@H]1CN(C)Cc1ccc(-c2ccccc2)cc1,inactive
16,O=C(c1cc(-c2ccc(Cl)cc2Cl)on1)N1CCCC1,inactive
17,CN(C)c1ccc(C2NC(=O)c3ccccc3N2)cc1 (stereo not given),inactive
18,Cc1ccc2nc(NC(=O)CCCC(=O)O)sc2c1,inactive
19,O=C(Nc1cccc(O)c1)c1cc(-c2ccc3c(c2)OCO3)on1,inactive
20,Cc1ccnc(NC(=O)c2cccc(S(=O)(=O)N3CCN(c4ccccc4)CC3)c2)c1,inactive

# Experiment: HepG2 cell cytotoxicity, dose response, cytotoxicity control, plate reader, cherry-pick, antagonist series (AID 743416)
# Details: series mostly up to 26 µM
row,SMILES,outcome
1,Cn1cccc1C(=O)OCC(=O)Nc1ccc2c(c1)OCCO2,inactive
2,Cc1cnc(NC(=O)c2ccc(OCC3CCCO3)cc2)s1 (stereo not given),inactive
3,Cc1ccccc1C(=O)Nc1nnc(-c2ccco2)s1,inactive
4,CCCCN(CCCNC(=O)c1ccc2c(c1)NC(=O)CN2C)c1ccccc1,inactive
5,Clc1ccccc1/C=C/c1nc(-c2ccccn2)no1,inactive
6,O=C(O)c1ccc(N/N=C/c2ccc(OC(=O)c3cccc(Cl)c3)cc2)cc1,inactive
7,CCCC(=O)N1CCCC(c2cc(C(=O)Nc3ccccc3)no2)C1 (stereo not given),inactive
8,COc1ccc(-c2nc(-c3cccs3)no2)cc1,inactive
9,Cc1cc(C(=O)COC(=O)C2CC2)c(C)n1-c1ccc(F)cc1,inactive
10,CCCCCc1ccc(-c2ccc(C(=O)O)cc2)nc1,inactive
11,COc1cc(NC(=O)c2cccs2)c(C(=O)OCC(=O)c2cc(C)n(-c3ccccc3)c2C)cc1OC,inactive
12,CCN(CC)S(=O)(=O)c1cc(C(=O)OCC(=O)Nc2ccc(-c3nc4ccc(C)cc4s3)cc2)ccc1F,inactive
13,Cc1ccc(NC(=O)c2cnn(-c3ccccc3)c2C)cc1C,inactive
14,O=C(COc1ccc2ccccc2c1)Nc1nccs1,inactive
15,O=C(CN1C(=O)c2ccccc2S1(=O)=O)c1ccc2c(c1)OCCCO2,inactive
16,O=C(O)c1ccc(N/N=C/c2ccc3ncccc3c2)cc1,inactive
17,CCOC(=O)c1cn2nc(N3CCCC3)ccc2n1,inactive
18,O=C(CCCc1ccccc1)Nc1cccc(C(=O)O)c1,inactive
19,O=C(CN1C(=O)c2ccccc2S1(=O)=O)c1ccc(F)c(F)c1,inactive
20,COc1ccc(-c2cc(C(=O)N3CCOCC3)no2)cc1,inactive

row,SMILES,outcome
1,O=C1OCCC1Sc1nnc(-c2ccc(Cl)cc2Cl)o1 (stereo not given),inactive
2,c1ccc(-n2cnnc2SCc2cn3cccnc3n2)cc1,inactive
3,COc1ccc(/C=C/C(=O)Nc2ccccc2C(=O)O)cc1OC,inactive
4,CN(C)c1ccc(-c2nc3cc(N)ccc3o2)cc1,inactive
5,Cc1ccc2nc(-c3ccc(NC(=O)COC(=O)c4ccco4)cc3)sc2c1,inactive
6,COc1cccc(-c2cc(C(=O)N3CCCCCC3)no2)c1,inactive
7,Cc1ccc2nc(-c3ccc(NC(=O)C(C)Sc4nncs4)cc3)sc2c1 (stereo not given),inactive
8,COc1cc(SC)ccc1C(=O)Nc1ncc(C)s1,inactive
9,Cc1c(C)c2ccc(OCC(=O)Nc3nccs3)cc2oc1=O,inactive
10,Cc1ccc(-c2nnc(-c3ccccc3Br)o2)cc1,inactive
11,COc1ccc(S(=O)(=O)N2CCCCN3[C@H](CO)[C@H](c4ccc(-c5cccnc5)cc4)[C@@H]3C2)cc1,inactive
12,O=C(O)c1c2c(nc3ccccc13)/C(=C/c1ccc(O)cc1)CC2,inactive
13,CC(C)(C)c1ccc(C(=O)NCCOc2ccccc2F)cc1,inactive
14,O=C(Nc1cccc(C(=O)O)c1)Nc1ccccc1Cl,inactive
15,C[C@@H]1CN([C@@H](C)CO)C(=O)c2cc(NS(=O)(=O)c3ccc(F)cc3)ccc2O[C@H]1CN(C)Cc1ccc(-c2ccccc2)cc1,inactive
16,O=C(c1cc(-c2ccc(Cl)cc2Cl)on1)N1CCCC1,inactive
17,CN(C)c1ccc(C2NC(=O)c3ccccc3N2)cc1 (stereo not given),inactive
18,Cc1ccc2nc(NC(=O)CCCC(=O)O)sc2c1,inactive
19,O=C(Nc1cccc(O)c1)c1cc(-c2ccc3c(c2)OCO3)on1,inactive
20,Cc1ccnc(NC(=O)c2cccc(S(=O)(=O)N3CCN(c4ccccc4)CC3)c2)c1,inactive
